In all, about 8,300 sequences were measured (“log2 fold change of degron read counts, EGFP-low vs EGFP+ sorted cells (limma voom), compound-induced degradation”: median about -1.1, highest 2% from about 3.2 on). The full list was thinned out, with the highest values kept by preference.
T1: CRBN, Q96SW2
T1 chain: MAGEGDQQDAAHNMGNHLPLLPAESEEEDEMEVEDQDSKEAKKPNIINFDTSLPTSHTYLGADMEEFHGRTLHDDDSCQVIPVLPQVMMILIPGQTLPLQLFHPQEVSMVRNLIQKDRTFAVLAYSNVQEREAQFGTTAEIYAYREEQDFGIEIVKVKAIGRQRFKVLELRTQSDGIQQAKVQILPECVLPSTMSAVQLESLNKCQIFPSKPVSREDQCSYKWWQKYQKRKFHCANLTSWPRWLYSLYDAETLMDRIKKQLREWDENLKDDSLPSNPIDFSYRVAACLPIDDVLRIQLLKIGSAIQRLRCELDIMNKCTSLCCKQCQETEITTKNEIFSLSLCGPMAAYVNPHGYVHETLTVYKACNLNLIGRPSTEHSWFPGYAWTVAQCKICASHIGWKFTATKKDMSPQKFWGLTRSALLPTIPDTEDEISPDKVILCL


Molecular target: T1, CRBN, Q96SW2
Assay: log2 fold change of degron read counts, EGFP-low vs EGFP+ sorted cells (limma voom), compound-induced degradation; higher = more compound-induced degradation of the degron-EGFP fusion; degrons are variants of IKZF1/3 zinc finger 2; compound dose not given here
Conditions: Jurkat, 18 h
Description: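 Pooled library of 8380 IKZF3 ZF2 degron mutants (positions 146-167 varied within the IKZF3 130-189 degron; only the varied core is printed, flanks not printed) fused to EGFP with IRES-mCherry, lentivirally expressed in Jurkat cells. mCherry+ cells were treated with one IMiD compound for 18 h (dose not stated) and FACS-sorted into EGFP-low and EGFP+ populations. Degron sequences were counted by NGS, and log2FC (EGFP-low vs EGFP+) was estimated by limma voom over 3 biological replicates.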

[1] = compound: compound 19 (5-tert-butyl-thalidomide)
[2] = compound: compound 22 (5-morpholino-thalidomide)
[3] = compound: compound 33 (diphenyl IMiD analogue)
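Note: pooled lentiviral library of zinc finger degron-EGFP fusions in mCherry-positive Jurkat cells, FACS-sorted after compound exposure, with degron abundance counted by next-generation sequencing.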

Row | Sequence | log2 fold change of degron read counts [1] | log2 fold change of degron read counts [2] | log2 fold change of degron read counts [3] | log2 fold change of degron read counts (compound: thalidomide)
1 | FSCPVCGAMFTQKGNLLRHIKL [46F_47S_49P_50V_52G_53A_54M_55F_67L_, Q9UKT9] | 1.68 | 0.847 | 1.55 | 0.449
2 | FGCPVCGAMFTQKGNLLRHIKL [46F_47G_49P_50V_52G_53A_54M_55F_67L_, Q9UKT9] | 3.86 | 2.08 | 2.22 | 0.29
3 | FNCPVCGAMFTQKGNLLRHIKL [46F_47N_49P_50V_52G_53A_54M_55F_67L_, Q9UKT9] | 0.95 | -0.0712 | 0.173 | 0.109
4 | FVCPVCGAMFTQKGNLLRHIKL [46F_47V_49P_50V_52G_53A_54M_55F_67L_, Q9UKT9] | -0.83 | 1.28 | 1.78 | 1.71
5 | FQCPVCGAMFTQKGNLLRHIKL [46F_47Q_49P_50V_52G_53A_54M_55F_67L_, Q9UKT9] | -0.606 | 2.26 | 2.34 | 3.58
6 | FACPVCGAMFTQKGNLLRHIKL [46F_47A_49P_50V_52G_53A_54M_55F_67L_, Q9UKT9] | 2.83 | 0.812 | 0.601 | -0.0754
7 | LHCNQCGFRCTQKGNLLRHIKL [46L_47H_49N_50Q_52G_53F_54R_55C_67L_, Q9UKT9] | -1.15 | -1.7 | -1.52 | -1.61
8 | FRCPICGHQFTQKGNLLRHIKL [46F_47R_49P_50I_52G_53H_54Q_55F_67L_, Q9UKT9] | -2.97 | -2.88 | -2.09 | -1.65
9 | FNCEICGRGFTQKGNLLRHIKL [46F_47N_49E_50I_52G_53R_54G_55F_67L_, Q9UKT9] | -0.684 | -2.34 | -2.3 | -2.43
10 | FICDVCGADFTQKGNLLRHIKL [46F_47I_49D_50V_52G_53A_54D_55F_67L_, Q9UKT9] | -3.13 | -2.03 | -2.05 | -2.17
11 | FTCEICGRSFTQKGNLLRHIKL [46F_47T_49E_50I_52G_53R_54S_55F_67L_, Q9UKT9] | -2.68 | -1.98 | -1.23 | -0.866
12 | FVCNICGAAFTQKGNLLRHIKL [46F_47V_49N_50I_52G_53A_54A_55F_67L_, Q9UKT9] | -0.113 | 1.76 | 1.87 | 2.31
13 | LVCNQCGFDCTQKGNLLRHIKL [46L_47V_49N_50Q_52G_53F_54D_55C_67L_, Q9UKT9] | -2.99 | -3.3 | -2.89 | -2.71
14 | LTCNQCGFFCTQKGNLLRHIKL [46L_47T_49N_50Q_52G_53F_54F_55C_67L_, Q9UKT9] | -1.72 | -1.87 | -2.06 | -1.27
15 | FKCEVCGAEFTQKGNLLRHIKL [46F_47K_49E_50V_52G_53A_54E_55F_67L_, Q9UKT9] | -1.42 | -2.94 | -2.99 | -1.02
16 | FTCEVCGAEFTQKGNLLRHIKL [46F_47T_49E_50V_52G_53A_54E_55F_67L_, Q9UKT9] | -0.301 | 1.19 | 0.247 | 1.9
17 | FFCEVCGAEFTQKGNLLRHIKL [46F_47F_49E_50V_52G_53A_54E_55F_67L_, Q9UKT9] | 3.01 | 3.05 | 0.82 | 0.898
18 | FQCPVCGAEFTQKGNLLRHIKL [46F_47Q_49P_50V_52G_53A_54E_55F_67L_, Q9UKT9] | 0.475 | 1.57 | 2.3 | 3.76
19 | FNCEVCGAEFTQKGNLLRHIKL [46F_47N_49E_50V_52G_53A_54E_55F_67L_, Q9UKT9] | 0.9 | -1.18 | -1.23 | -0.895
20 | FSCPVCGAEFTQKGNLLRHIKL [46F_47S_49P_50V_52G_53A_54E_55F_67L_, Q9UKT9] | 1.12 | 0.204 | 1.45 | 0.472
21 | FYCEVCGAEFTQKGNLLRHIKL [46F_47Y_49E_50V_52G_53A_54E_55F_67L_, Q9UKT9] | 3.4 | 2.95 | 2.08 | 0.0761
22 | FQCEVCGAEFTQKGNLLRHIKL [46F_47Q_49E_50V_52G_53A_54E_55F_67L_, Q9UKT9] | 0.65 | 0.856 | 1.61 | 3.7
23 | FVCPVCGAEFTQKGNLLRHIKL [46F_47V_49P_50V_52G_53A_54E_55F_67L_, Q9UKT9] | -0.775 | 1.8 | 1.37 | 2.53
